# PubChem BioAssay (NCATS)
# Inconclusive results are not listed. Calls of active or inactive are those of the source. Unless noted, no rule for the calls is given here.
# How the values were obtained:
# [1] = qHTS profiling of the MIPE4 collection as inhibitors of Plasmodium falciparum (3D7) proliferation (AID 743344);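 also: scaled between DMSO vehicle wells and 0.29 µM artemisinin as full inhibition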; conditions: P. falciparum 3D7 in erythrocytes, SYBR Green DNA fluorescence, 72 h; at 28.5 µM unless noted
# How it was run: (§1)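 Parasite DNA was quantified by SYBR Green I fluorescence (ex 485, em 535 nm) after overnight lysis in saponin/Triton buffer at room temperature. Cultures at 0.3% parasitemia and 2.5% hematocrit were first exposed to compound for 72 h at 37 C; signals were normalised to artemisinin (0.29 uM) and vehicle wells.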
# [2] = qHTS profiling of the MIPE4 collection as inhibitors of Plasmodium falciparum (DD2) proliferation (AID 743345); conditions: P. falciparum Dd2 in erythrocytes, SYBR Green DNA, 72 h; at 28.5 µM unless noted
# How it was run: as §1
# [3] = qHTS profiling of the MIPE4 collection as inhibitors of Plasmodium falciparum (HB3) proliferation (AID 743347);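 also: plate controls were DMSO vehicle wells for no effect and artemisinin wells for full effect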; conditions: P. falciparum HB3 in erythrocytes, SYBR Green DNA, 72 h; at 28.5 µM unless noted
# How it was run: as §1
# [4] = High-throughput drug toxicity screening in the BPDCN cell line Gen2.2 (AID 1224824); conditions: Gen2.2 BPDCN cells; at 45.8 µM (top of the series) unless noted;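 also: cells exposed to compounds for 48 h before reading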
# How it was run: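 Readout is ATP luminescence from Gen2.2 cells after two days of drug exposure in serum-containing medium at 37 °C. Values express percent activity, with vehicle defining full signal and 9.2 uM bortezomib defining zero.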
# [5] = High-throughput drug toxicity screening in the BPDCN cell line Cal-1 (AID 1224825); conditions: Cal-1 BPDCN cell viability, qHTS; at 45.8 µM (top of the series) unless noted
# How it was run: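 Percent activity derived from CellTiter-Glo luminescence, scaling DMSO to 100% and 9.2 uM final bortezomib to 0%. BPDCN Cal-1 cells (500/well, RPMI plus 10% FBS) incubated with compounds 48 hours at 37C before reading.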
# [6] = qHTS assay for measurement of the activity of small molecule inhibitors on Zika virus induced Caspase-3 activity in human iPSC derived neural progenitor cells (hNPCs) (AID 1224857; active = well fitted curve in the direction sought with a large enough effect; an effect the other way counts as inactive or inconclusive; also: % of control where 0% means no effect; nearly all actives have a fitted effect of over 65% in size)
# How it was run: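 Caspase-3/7 induction by a 6-hour ZIKV infection was quantified with a luminescent Caspase-Glo 3/7 reagent incubated 30 minutes at room temperature. Compounds were preincubated with hNPCs for 1 hour; inhibition was calculated against uninfected and infected control wells.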
# [7] = qHTS assay for measurement of the activity of small molecule inhibitors on Zika virus induced Caspase-3 activity in human astrocytoma cells (AID 1224859; active = well fitted curve in the direction sought with a large enough effect; an effect the other way counts as inactive or inconclusive;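 also: plate controls were ZIKV-infected untreated cells for no effect and uninfected cells for full effect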)
# How it was run: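 In SNB-19 cells plated at 250 cells/well and grown 16-20 h, compounds were applied 1 h before ZIKV (2 FFU/cell). Six hours later caspase-3/7 luminescence was recorded.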
# [8] = qHTS profiling for inhibitors of Plasmodium falciparum (HB3) proliferation (AID 743324; active = well fitted curve in the direction sought with a large enough effect; an effect the other way counts as inactive or inconclusive;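 also: 100% = DMSO vehicle wells and 0% = artemisinin-treated control wells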); conditions: Plasmodium falciparum HB3 blood-stage proliferation; at 28.7 µM (top of the series)
# How it was run: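 SYBR Green fluorescence (485 ex/535 em) of lysed cultures, incubated overnight at room temperature in the dark, quantifies parasite DNA. Infected erythrocytes at 0.3% parasitemia and 2.5% hematocrit were exposed 72 h; values normalized to DMSO and 0.29 uM artemisinin controls.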
# [9] = Identifying Small Molecule Inhibitors of Pancreatic Cancer Stem Cells (A2780, Spheroid) (AID 1259357; active = well fitted curve in the direction sought with a large enough effect; an effect the other way counts as inactive or inconclusive;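 also: potency is read from the fitted curve at half-maximal effect; compound exposure lasted 48 h before the ATP luminescence read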); conditions: Potency: A2780 spheroid viability
# How it was run: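 Viability is scored by CellTiter-Glo luminescence 48 h after dosing, expressed as percent activity against vehicle and no-cell references. Spheroid formats rely on cells cultured 14 days in stem cell media beforehand.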
# [10] = Identifying Small Molecule Inhibitors of Pancreatic Cancer Stem Cells (A278, Adherent) (AID 1259361; active = well fitted curve in the direction sought with a large enough effect; an effect the other way counts as inactive or inconclusive; also: nearly all actives have a fitted effect of over 35% in size)
# How it was run: (§2)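 Pre-formed 14-day tumor spheroids or adherent cells dosed and incubated 48 h, 37C, 5% CO2. Viability assessed by CellTiter-Glo.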
# [11] = Identifying Small Molecule Inhibitors of Pancreatic Cancer Stem Cells (Panc1, Adherent) (AID 1259362; active = well fitted curve in the direction sought with a large enough effect; an effect the other way counts as inactive or inconclusive; also: potency is read from the fitted curve at half-maximal effect;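 as to viability, % of control: compound exposure lasted 48 h before the viability read; plate controls were DMSO-treated cells for no effect and cell-free media wells for full effect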); conditions: Potency: viability
# How it was run: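 Cytotoxicity read by CellTiter-Glo luminescence after 48 h compound exposure at 37C; percent activity scaled between DMSO-treated cells and cell-free wells. Spheroid formats used cells pre-formed 14 days in stem cell media on hydrogel.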
# [12] = qHTS profiling of the MIPE4 collection as inhibitors of Plasmodium falciparum (DD2) proliferation (Rep 2) (AID 743346); conditions: P. falciparum Dd2 in erythrocytes, SYBR Green DNA, 72 h; at 28.5 µM unless noted
# How it was run: as §1
# [13] = Identifying Small Molecule Inhibitors of Pancreatic Cancer Stem Cells (SN12C, Adherent) (AID 1259358; active = well fitted curve in the direction sought with a large enough effect; an effect the other way counts as inactive or inconclusive;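 also: cell survival measured after 48 h of compound exposure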)
# How it was run: as §2
# [14] = Identifying Small Molecule Inhibitors of Pancreatic Cancer Stem Cells (Panc1, Spheroid) (AID 1259359; active = well fitted curve in the direction sought with a large enough effect; an effect the other way counts as inactive or inconclusive;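 also: potency is read from the fitted curve at half-maximal effect; compound exposure lasted 48 h before reading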); conditions: Panc1 spheroid cancer stem cell viability
# How it was run: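 Endpoint: ATP-based luminescence, 48 h drug exposure. Bortezomib at 9.2 uM final as full-kill control; DMSO vehicle as negative control; activity normalized between vehicle and cell-free wells.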
SMILES,"parasite growth, % of DMSO control [1] [%]","parasite growth remaining, % of DMSO control (lower = more inhibition) [2] [%]","growth, % of control [3] [%]","cell viability, % of control (lower = more cytotoxic) [4] [%]",viability (% of control) [5] [%],Potency [6],Potency [7],"remaining proliferation (% of control), lower = more inhibition [8] [%]",Potency [9],IC50 (viability decrease) [10],Potency [11],"parasite growth, % of control (lower = inhibition) [12] [%]",Potency [13],Potency [14]
O=C1NC(=O)C(=Cc2cccc(C(F)(F)F)c2)S1,88.5,93.5,96.2,128,110,inactive,inactive,,,,,,,
O=c1cc(N2CCOCC2)oc2c(-c3cccc4c3sc3ccccc34)cccc12,11.6,28.4,7.93,2.51,3.76,inactive,inactive,5.89,26.4 µM (active),18.7 µM (active),23.5 µM (active),,,
CC(C)=CC[C@@H](O)C1=CC(=O)c2c(O)ccc(O)c2C1=O,3.69,,2.71,5.88,13.2,inactive,inactive,,,,,4.13,,
COc1ncc(-c2ccc3nccc(-c4ccnnc4)c3c2)cc1NS(=O)(=O)c1ccc(F)cc1F,,7.55,4.97,3.44,3.33,inactive,inactive,-1.02,0.132 µM (active),0.118 µM (active),,,inactive,0.0074 µM (active)
CO[C@H]1C[C@@H]2CC[C@@H](C)[C@@](O)(O2)C(=O)C(=O)N2CCCC[C@@H]2C(=O)O[C@H]([C@@H](C)C[C@@H]2CC[C@H](O)[C@H](OC)C2)CC(=O)[C@H](C)C=C(C)[C@@H](O)[C@@H](OC)C(=O)[C@H](C)C[C@H](C)C=CC=CC=C1C,5.33,9.31,6.63,5.13,2.54,inactive,inactive,,,,,7.75,,
COc1ccc(-c2nc(N3CCOCC3)c3sc(CN(C)c4ncc(C(=O)NO)cn4)cc3n2)cn1,,6.7,,8.39,2.7,inactive,inactive,,,,,8.46,,
N#Cc1ccc(NC(=O)Nc2ccccc2Br)c2n[nH]nc12,7.67,,7.81,183,14.7,inactive,inactive,37.3,,,inactive,21.8,inactive,
NC(=O)NN=Cc1ccc([N+](=O)[O-])o1,13.6,48.9,13.3,172,72.8,inactive,inactive,,,,,14.3,,
CC(C)C(=O)Nc1ncc(-c2cc(C(F)F)nn2-c2c(Cl)cccc2Cl)s1,9.88,13.6,11.3,113,6.45,inactive,inactive,-0.0078,,,,18.7,,
CNC1CCC(N(Cc2cccc(-c3ccncc3)c2)C(=O)c2sc3c(F)ccc(F)c3c2Cl)CC1 (centres undefined),4.87,7.02,,0.6,0.705,inactive,inactive,,,,,23.7,,
